Compound activity from PubChem.
DT40 TDP1 CPT: growth inhibition of DT40 Tdp1-/-;hTDP1 cells with camptothecin (screen for TDP1 inhibitors) | chicken DT40 Tdp1-/-;hTDP1 cells + 20 nM CPT, ATP luminescence, 48 h | Potency, µM (doses to about 46.2 µM), for inactives: at the top dose activity change, negative = growth inhibition, usual class: inhibitors | 420,000 tested, 12% active; further: on the % scale 0 is the no-effect control and ±100 the full control effect; nearly all actives have a fitted effect of over 55% in size
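Cell growth measured by CellTiter-Glo luminescence after a minimum 48 h, 37 C compound exposure with 20 nM CPT in Tdp1-knockout DT40 cells stably expressing hTDP1, seeded 400/well; qHTS titration format.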
TDP1 cell noCPT: qHTS for Inhibitors of human tyrosyl-DNA phosphodiesterase 1 (TDP1): qHTS in cells in absence of CPT | DT40 Tdp1-/- hTDP1 cells, no CPT, ATP luminescence, 48 h | Potency, µM (series often up to 46.2 µM), for the others: at the top dose activity change, negative = growth inhibition, usual class: inhibitors | 420,000 tested, 15% active | AID 686978, 2013; further: on the % scale 0 is the no-effect control and ±100 the full control effect; nearly all actives have a fitted effect of over 55% in size
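Luminescent ATP content (CellTiter-Glo) served as the growth readout. Knockout chicken DT40 cells expressing human TDP1 were exposed to compounds without camptothecin for a minimum 48 hr at 37 °C.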
TDP1 inh: inhibitors of human tyrosyl-DNA phosphodiesterase TDP1 | Q9NUW8 | recombinant TDP1, AlphaScreen DNA substrate cleavage | Potency, µM (doses to about 130 µM), inactives show top-dose activity change, negative = inhibition, usual class: inhibitors | 350,000 tested, 0.28% active | AID 485290; further: on the % scale 0 is the no-effect control and ±100 the full control effect; nearly all actives have a fitted effect of over 40% in size
Target sequence (Q9NUW8 whole entry, looked up): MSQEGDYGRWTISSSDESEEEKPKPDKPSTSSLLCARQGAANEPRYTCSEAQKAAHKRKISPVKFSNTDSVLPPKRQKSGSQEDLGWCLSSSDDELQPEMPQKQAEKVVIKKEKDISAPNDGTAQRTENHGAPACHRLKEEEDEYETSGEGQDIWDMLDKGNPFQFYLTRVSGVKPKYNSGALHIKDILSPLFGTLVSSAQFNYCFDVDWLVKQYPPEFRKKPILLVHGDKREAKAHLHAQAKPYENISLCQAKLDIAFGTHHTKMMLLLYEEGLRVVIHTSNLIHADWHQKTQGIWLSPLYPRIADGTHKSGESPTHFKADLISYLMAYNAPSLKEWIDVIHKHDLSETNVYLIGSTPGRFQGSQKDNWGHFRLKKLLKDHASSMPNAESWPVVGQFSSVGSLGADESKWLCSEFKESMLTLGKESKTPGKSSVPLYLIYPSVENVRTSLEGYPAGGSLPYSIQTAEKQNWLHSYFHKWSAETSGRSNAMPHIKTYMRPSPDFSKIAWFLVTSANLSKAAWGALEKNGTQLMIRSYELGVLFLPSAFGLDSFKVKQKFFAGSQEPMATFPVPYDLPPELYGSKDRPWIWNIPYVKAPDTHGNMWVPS
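Signal: AlphaScreen proximity between streptavidin donor and anti-FITC acceptor beads on intact substrate. Reaction: Tdp1 1 nM, substrate 15 nM final, 5 min RT after 15 min compound preincubation.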
ClpP mod: qHTS Assay for Activators of ClpP; purified B. subtilis ClpP, FRET peptide cleavage, 20 min; Potency, µM (series often up to 57.5 µM), for the others: at the highest dose activity change, negative = active; 340,000 tested, 1.9% active; active means well fitted falling curve with a large enough effect; inconclusive means small, poorly fitted or top-dose-only effect; inactive means no such curve, though single readings can be large or run the other way; further: the source files actives as falling curves though it sought activators and does not explain the sign; nearly all actives have a fitted effect of over 65% in size
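Purified B. subtilis ClpP, 10 microg/mL final in Tris/HCl pH8 with KCl, BSA, glycerol and Tween-20, cleaved an Abz/nitrotyrosine-quenched decapeptide. Fluorescence (ex 320, em 430) was read at 0 and 20 min at room temperature. Delta was normalized to 5.8 microM ADEP and DMSO/no-enzyme controls.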
* hit, by the source's call; ? = inconclusive; . = no result shown; ! = not confirmed by another sample; [ ] = remark or other dose. Most compounds without a hit are left out; they make up all but 17% or so of the library. Unless noted, the call rests on the fitted dose curve; in most records, active means well fitted curve in the direction sought with a large enough effect; inconclusive means small, poorly fitted or top-dose-only effect, or another doubt; inactive means no such curve, though single readings can be large; an effect the other way counts as inactive or inconclusive. Potency means the concentration at half of the fitted maximal effect.

SMILES | DT40 TDP1 CPT | TDP1 cell noCPT | TDP1 inh | ClpP mod
Oc1ccc2ccccc2c1CNc1ccc(Br)cc1 | 16.4µM* | ? | . | 53.4%
CC(OC(=O)c1cc2sccc2n1C)C(=O)NCCc1ccccc1 (centres undefined) | 14.6µM* | 17.8µM* | -1.0% | -1.8%
CCCCNc1c(-c2ccc(OC)c(SC3CCCCC3)c2)nc2ccc(C)cn12 | 5.8µM* | 8.2µM* | 4.8% | ?
COc1ccc(C(=O)N2CCN(c3ccccc3)CC2)cc1S(=O)(=O)N1CCCC1 | -26.5% | -24.8% | -0.6% | -1.3%
Cc1cc2c(cc1NC(=O)c1ccccc1C)n(C)c(=O)c(=O)n2C | -0.6% | 2.4% | 4.5% | -13.0%
CCOC(=O)C1(CC2CCCCO2)CCN(C(=O)NCc2ccccc2)CC1 (centres undefined) | -0.7% | -16.7% | . | .
NS(=O)(=O)c1ccc(N2CCOCC2)c(C(=O)NCc2cccs2)c1 | 12.7% | -2.5% | 0.5% | ?
COc1cc(N=c2ssnc2Cl)cc(OC)c1OC | 3.26µM* | 2.59µM* | 5.9% | -3.2%
COc1ccc(Cc2nc(C(=O)Nc3ccccc3)cs2)cc1 | -9.9% | ? | -7.5% | 31.6µM*
COCc1cc(N2CCCCC2)nc(-c2ccccc2)n1 | 10.3µM* | 18.4µM* | -2.6% | .
COc1ccc(-c2cc(C3C4C=CCC(C)C4C(=O)N3Cc3ccccc3)ccc2F)cc1 (centres undefined) | . | . | 5.0% | .
O=P(c1ccccc1)(c1ccccc1)c1nc(-c2ccccc2)oc1NCc1ccccc1 | ? | 18.4µM* | 7.2% | .
O=C(CSc1ncc2c(n1)-c1ccc(Cl)cc1N(Cc1ccccc1)S2(=O)=O)Nc1ccc(F)c(F)c1 | 23.1µM* | 18.4µM* | 7.9% | -7.7%
Cc1ccc2c(c1)c1c(c(=O)n(-c3ccccc3C)c(=O)n1Cc1cccc(F)c1)n2C | 13µM* | 9.2µM* | 5.6% | 4.0%
CCc1nc2c(OCc3ccc(F)c(F)c3)cccn2c1N(C)C(=O)c1cccs1 | ? | 23.1µM* | . | -0.2%
CCOC(=O)C1=C(COC(=O)CNS(=O)(=O)c2ccc(NC(C)=O)cc2)NC(=O)NC1C (centres undefined) | -22.8% | -2.7% | . | -3.8%
CCOC(=O)CNc1nc(C#N)nc(N2CCOCC2)n1 | 12.6µM*! | ? | 0.0% | 1.3%
COc1cc2c(c(O)c1OC)-c1c(cc(OC)c(OC)c1OC)C[C@@H](C)[C@@H](C)C2 | ? | ? | 3.5% | 1.1%
NC(COCc1ccccc1)c1csc(Nc2ccc(C(F)(F)F)cn2)n1 (centres undefined) | ? | ? | . | -5.6%
Cc1ccc(-c2n[nH]c(=S)n2/N=C/c2c(C)nn(-c3ccccc3)c2C)cc1 | ? | 16.4µM* | -5.3% | -1.5%
COc1ccc(C)cc1COC(=O)c1[nH]c(C)c(C(C)=O)c1C | 20.6µM* | 16.4µM* | 6.4% | .
COc1ccc(-c2sc3ccc(OC)cc3c2-c2ccc(OC)nc2)cc1 | ? | ? | -2.7% | ?
CC(=O)Nc1cc(-c2cccc(CO)c2)cn2c(-c3ccc(C(C)=O)cc3)cnc12 | ? | 20.6µM* | . | -23.8%
C#CCOc1ccc(C2C(C(=O)OC)=C(C)NC3=C2C(=O)c2ccccc23)cc1OCC (centres undefined) | ? | ? | . | -0.4%
Cc1ccc(CNCCC2=CCCCC2)cc1 | ? | 23.1µM* | -6.8% | 0.7%
SMILES | DT40 TDP1 CPT | TDP1 cell noCPT | TDP1 inh | ClpP mod
Cc1cccc(NC(=O)CSc2nc3ccc(NC(=O)c4cccs4)cc3s2)c1 | 13µM* | 8.2µM* | -0.5% | 3.6%
Cc1ccc(-c2nn(-c3ccccc3)cc2C(=O)Nc2cccc(S(=O)(=O)NC3=NCCC3)c2)cc1 | 2.5% | 0.206µM* | . | -2.1%
CN(Cc1ccncc1)C(=O)[C@@H]1CCCN1C(=O)[C@@H]1CCCN1 | -21.3% | -14.6% | . | -1.7%
CCN(CC)S(=O)(=O)c1ccc(C)c(NC(=O)CSc2nc3ccccc3[nH]2)c1 | ? | 23.1µM* | 0.0% | 0.4%
O=C(Nc1ccc(OC(F)F)cc1)c1ccccn1 | 3.8% | 2.7% | -2.6% | -11.7%
CCCCC1Cc2[nH]c(=S)[nH]c(=O)c2C(c2ccc(F)cc2)O1 (centres undefined) | -7.8% | -3.8% | . | 0.8%
O=C(Cc1ccc(Br)cc1)Nc1ccc(S(=O)(=O)NCC2CCCO2)cc1 (centres undefined) | 11.6µM* | 18.4µM* | -5.5% | .
CC(C(=O)N1c2ccccc2CCc2ccccc21)n1nnc(-c2ccc(N(C)C)cc2)n1 (centres undefined) | ? | 16.4µM* | 4.4% | ?
Cc1cccc(C(=O)NNC(=O)c2ccc3ccccc3c2)c1 | -5.8% | 6.2% | . | -9.9%
COc1ccc(Oc2c(C(F)(F)F)oc3cc(OCC(=O)O)ccc3c2=O)cc1 | -4.4% | 9.4% | . | -0.7%
O=C(c1ccccc1-n1cccn1)N1CCc2c([nH]c3ccccc23)C1c1ccccn1 (centres undefined) | 10.3µM* | 10.3µM* | . | .
COc1ccc(CNC(=O)C2(CC3CC(c4ccccc4)=NO3)CCN(C(=O)Cc3ccc(F)cc3)CC2)cc1 (centres undefined) | ? | ? | . | 0.0%
COc1ccc(-c2ccc(N(C)C)cc2)cc1[C@H]1[C@@H]2C=CCC[C@@]2(C)C(=O)N1Cc1ccccc1 | 29.1µM* | 20.6µM* | 10.7% | 3.7%
CCCc1nn2c(=O)cc(COC(=O)c3ccc(NC(=O)C4CCCCC4)cc3)nc2s1 | ? | ? | 1.2% | 2.1%
COc1cc2[nH]c(Cl)c([N+](=O)[O-])c2cc1OC | 20.6µM* | 20.6µM* | . | .
Cc1c(P(=S)(c2ccccc2)c2ccccc2)[n+]2ccccc2n1Cc1ccccc1 | . | . | 1.4% | .
Cc1ccc(C)c(OCc2cc(C(=O)N3C[C@@H](C)O[C@@H](C)C3)no2)c1 | 16.4µM* | ? | 0.5% | -3.5%
Cc1ccc(NC(=O)c2ccc(S(=O)(=O)N(C)c3ccccc3)cc2)cc1S(=O)(=O)N1CCOCC1 | 23.1µM* | ? | . | -9.6%
CCN1CC(CN(C)Cc2cn(-c3ccc(C)cc3)nc2-c2cccc(C)c2)CC1=O (centres undefined) | ? | 14.6µM* | -2.6% | .
CCOC(=O)c1cc(-c2ccc(C)cc2)n(CC(=O)Nc2cccc(C(C)=O)c2)c1C | -20.9% | ? | 1.0% | 1.1%
Cc1nn(-c2ccccc2)c(N2CCCC2)c1/C=N/NC(=O)c1cc(-c2ccccn2)nc2ccccc12 | 20.6µM* | 11.6µM* | 5.6% | -1.7%
COc1ccc(-c2nc(CCNS(=O)(=O)c3ccc4c(c3)OCCO4)cs2)cc1 | 18.4µM* | 16.4µM* | 4.3% | 4.0%
CCC(=O)Nc1cccc(C2=NOC3(C2)C[C@@H](C(N)=O)N(C(=O)c2ccccc2C(=O)c2ccccc2)C3)c1 (some centres undefined) | 1.1% | 13.3% | 5.9% | -4.1%
COc1cccc(Cn2cc(C(=O)c3ccc(Cl)cc3)c(=O)c3ccccc32)c1 | ? | ? | 9.2% | 0.1%
Cc1ccc(S(=O)(=O)CCC(=O)Nc2ccccc2N2CCCC2)cc1 | ? | -6.1% | 3.7% | -2.1%
